# CYP2C19 inhib: inhibitors of human CYP2C19 | hit rate 21% among 96,000 | CYP2C19 Supersomes, luciferin-H EGE luminescence, 30 min | inhibition, % at 5 µM | P33261;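 active = CYP2C19 inhibition above a set limit at 5 µM in the primary screen, cut at about 50% in these data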;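 also: plate controls were negative control wells for no effect and 2.5 mM tranylcypromine positive control for full effect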
# Target sequence (P33261 whole entry, looked up): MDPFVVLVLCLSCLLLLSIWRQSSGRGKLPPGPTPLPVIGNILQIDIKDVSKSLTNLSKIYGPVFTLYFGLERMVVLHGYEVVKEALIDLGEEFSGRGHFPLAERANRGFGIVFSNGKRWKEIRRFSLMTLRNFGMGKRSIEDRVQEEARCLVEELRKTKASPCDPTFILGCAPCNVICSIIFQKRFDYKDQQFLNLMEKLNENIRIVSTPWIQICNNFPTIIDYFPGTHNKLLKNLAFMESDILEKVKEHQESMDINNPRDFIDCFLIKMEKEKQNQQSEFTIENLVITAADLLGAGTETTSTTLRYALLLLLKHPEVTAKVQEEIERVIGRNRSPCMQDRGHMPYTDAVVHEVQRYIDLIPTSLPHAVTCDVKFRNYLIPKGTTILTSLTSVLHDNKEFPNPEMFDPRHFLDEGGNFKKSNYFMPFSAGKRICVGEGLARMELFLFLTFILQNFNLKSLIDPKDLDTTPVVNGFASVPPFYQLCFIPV
# CYP2C9 activ: CYP2C9 (human) activation; P11712; recombinant CYP2C9, luciferin-H conversion, luminescence; active compounds read high; factor 1 = untreated enzyme, 0 = blocked; activation factor at 5 µM; hit rate 1.4% among 96,000;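 active = activation factor of 2 or more for CYP2C9 at a 5 µM dose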;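 also: 0 = sulfaphenazole-blocked wells and 1 = vehicle-only wells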
# CYP2C9 inh: blocks human cytochrome P450 2C9. inhibition, % at 5 µM. hit rate 20% among 96,000. CYP2C9 Supersomes, luciferin-H conversion, luminescence;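 active = blocking of liver enzyme CYP2C9 beyond about 50% at 5 µM, limit read from the data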
# CYP2C19 act: activators of human cytochrome P450 2C19. recombinant CYP2C19, luciferin-H EGE luminescence; active compounds read high; 0 = fully inhibited enzyme, 1 = untreated enzyme. activation factor at 5 µM. 96,000 tested, under 10 active. AID 1025;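 active = activation factor of at least 2 at 5 µM in the primary screen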;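 also: 0 = wells with 2.5 mM tranylcypromine and 1 = vehicle-only wells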
# Cav3 T inh: blocks human Cav3.2 T-type calcium channel; O95180; Cav3.2-expressing cells, Fluo-4 calcium fluorescence FDSS; active compounds read low; B-score at 10 µM; hit rate 4% among 100,000;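 active = single-dose well whose peak fluorescence ratio is a statistical outlier from its plate by either plate-standardised score or position-corrected B-score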
# * = called active by the depositor; . = no result shown. Compounds with a hit are over-represented: about 27% of the library has one in this group of screens.
SMILES,CYP2C19 inhib,CYP2C9 activ,CYP2C9 inh,CYP2C19 act,Cav3 T inh
Cc1cc(NC(=O)C2COc3ccccc3O2)no1 (configuration not stated),61*,0.6,38,0.4,0.68
O=c1nc2n(c3cc(Cl)c(S(=O)(=O)N4CCOCC4)cc13)CCCCC2,-13,0.9,9,1.1,-2.1
CCN(C(=O)CCN1C(=O)c2ccccc2C1=O)C1CCCCC1,78*,1.4,-45,0.2,0.27
CNc1c([N+](=O)[O-])cnn1-c1ccc(Cl)cc1Cl,53*,0.7,34,0.5,.
COc1ccc(OC)c(CCNC(=O)CC2Oc3ccc(C)cc3NC2=O)c1 (configuration not stated),21,0.8,16,0.8,0.026
CCC(CC)C(=O)Nc1cccc(S(=O)(=O)c2cccc(NC(=O)C(CC)CC)c2)c1,11,0.9,8,0.9,0.0045
COC(=O)c1c(C(=O)OC)c2cc(C(=O)c3ccccc3)ccn2c1Cl,.,.,.,.,0.061
CCOC(=O)c1ccc(NC(=O)c2ccc(NS(C)(=O)=O)cc2)cc1,-1,0.9,6,1,1.7
Cc1ccc(-c2nc(CS(=O)(=O)CC(=O)N3CC(C)CC(C)C3)c(C)o2)cc1 (configuration not stated),41,0.3,71*,0.6,-3.9
Cc1ccccc1C(=O)NNC(=O)c1ccc(F)cc1,62*,1.1,-14,0.4,0.039
Cc1nnc(SCCN2C(=O)c3ccccc3C2=O)nc1C,.,.,.,.,1.4
C=CCc1ccc(OCCOCCNCCCC)c(OC)c1,38,1.1,-8,0.6,-0.54
O=C(O)Cn1nnnc1-c1ccc(F)cc1,-3,1,0,1,0.044
COC(=O)c1ccc(COc2ccc(-c3nn[nH]n3)cc2)cc1,30,0.6,39,0.7,1.1
COc1ccccc1NC(=O)CSc1nnc(C2CCCCC2)o1,56*,0.6,44,0.4,1.4
COCCNc1nc(-c2cc(C(=O)Nc3ccccc3)on2)cc(C(C)C)n1,.,.,.,.,-2.3
COc1ccc(C2C(C(N)=O)=C(C)Nc3nc(-c4cccc(Cl)c4)nn32)cc1OC (configuration not stated),56*,0.6,41,0.4,1.1
CC(C)(C)C(=O)NCCCc1nc2ccccc2n1CCCOc1ccc(Cl)cc1,42,0.2,84*,0.6,-6.7*
Cc1cccc(N2CCN(C(=O)c3cc4n(n3)C(C(F)(F)F)CC(c3ccco3)N4)CC2)c1C (configuration not stated),1,0.1,88*,1,0.19
Cc1cc(OCCCn2ccnc2)cc(C)c1Cl,100*,0,97*,0,-0.86
C/C(NCc1cccnc1)=C(\C#N)C(=O)NCc1ccccc1,82*,0.8,23,0.2,0.58
CCOC(=O)/C(N=O)=C(\O)C1CCN(C(=O)OCC)CC1,8,0.9,11,0.9,0.17
O=C1CN(C(=O)COc2ccccc2)CCN1,.,.,.,.,1.1
C/C(CC(=O)Nc1cc(Cl)ccc1Cl)=N\NC(=O)c1ccco1,14,1,4,0.9,0.0086
COc1cccc(N=C2SC(C(=O)Nc3ccc(F)cc3)CC(=O)N2C)c1 (configuration not stated),83*,0,99*,0.2,-2.6
SMILES,CYP2C19 inhib,CYP2C9 activ,CYP2C9 inh,CYP2C19 act,Cav3 T inh
O=C1CC(C(=O)Nc2ncccn2)C(c2ccccc2)O1 (configuration not stated),10,1,-2,0.9,0.64
N#Cc1ccc(C2=NC(C(F)(F)F)(C(F)(F)F)c3c(n(Cc4ccco4)c(=O)[nH]c3=O)N2)cc1,32,0,96*,0.7,-5.9*
COC(=O)C1=C(N)Oc2cc(C)n(C)c(=O)c2C1c1ccc(Cl)cc1 (configuration not stated),-6,1.3,-25,1.1,-0.9
Cc1nn(C)c(C)c1C(=O)NN,2,0.9,11,1,0.89
O=C(CSc1cccc2cccnc12)OCC(=O)c1ccc(Br)cc1,-3,1.8,-81,1,1.3
COc1cccc(C(=O)Nc2cccc(SC)c2)c1,87*,0.6,41,0.1,-1.3
CCOC(=O)c1[nH]nc(N)c1NC(=O)c1ccc(Cl)cc1Cl,.,.,.,.,0.35
Cc1ccc(N(CC(=O)Nc2ccc(C)cn2)S(=O)(=O)c2c(C)nn(C)c2C)cc1,76*,0.2,84*,0.2,0.46
O=C(COc1ccc(Cl)cc1Cl)NCCCN1CCOCC1,19,0.8,22,0.8,0.52
COc1ccc(N(CC(=O)Nc2nccs2)S(=O)(=O)c2c(C)nn(C)c2C)cc1,58*,0.4,64*,0.4,-0.74
COc1ccc(-c2nn3c(-c4ccco4)nnc3s2)cc1OC,16,0.8,18,0.8,-1.1
CCCCn1c(SCc2c(C)noc2C)nc2cc(S(N)(=O)=O)ccc21,6,0.7,34,0.9,.
Cc1cccc(OCC(=O)Nc2ccc3c(c2)OCCO3)c1,70*,0.4,58*,0.3,-0.95
CCc1ccc(CCC(=O)Nc2ccc(C(C)=O)cc2)o1,.,.,.,.,0.85
CCOC(=O)c1c(C)n(C)c2ccc(OCCN(C)C)cc12,4,0.8,18,1,.
Cc1onc(-c2ccccc2)c1C(=O)NCc1ccc2c(c1)OCO2,92*,0.4,57*,0.1,-1.1
c1ccc(CSc2nnc(NC3=NCCCCC3)s2)cc1,68*,0.6,37,0.3,-3.1
CCOC(=O)c1c(-c2ccc(OC)cc2)csc1NC(=O)CCN1C(=O)c2ccccc2C1=O,55*,0.2,78*,0.4,-1.4
Cc1noc2ncnc(Oc3ccccc3)c12,76*,0.5,49,0.2,-0.85
O=S(=O)(Nc1ccncc1Cl)c1ccccc1,-9,0.3,70*,1.1,0.72
Cc1ccc(C23CC4CC(CC(NC(=O)NC(C)(C)CO)(C4)C2)C3)cc1,73*,0.3,75*,0.3,0.35
O=C(NCc1cccnc1)c1sc2cc(Cl)ccc2c1Cl,79*,0.5,46,0.2,-0.0027
COC(=O)c1ccccc1NC(=O)CSc1nccn1C,85*,0.9,7,0.1,-1.5
CSC1=Nc2sc3c(c2C2=NCCN12)CCCC3,16,1,4,0.8,.
O=C(N/N=C/c1cccc(F)c1)c1cc(-c2ccco2)nc2ccccc12,9,0.8,18,0.9,0.72
SMILES,CYP2C19 inhib,CYP2C9 activ,CYP2C9 inh,CYP2C19 act,Cav3 T inh
CC(/C=C\c1cccnc1)=C/C(=O)O,-4,0.9,6,1,-0.0025
CCc1ccc(N=CC23c4ccccc4C(c4ccccc42)C2C(=O)N(c4ccc(OC)cc4)C(=O)C23)cc1 (configuration not stated),29,1,3,0.7,-1.8
CC(C)C(NS(=O)(=O)c1ccc2c(c1)oc(=O)n2C)C(=O)N1CCN(Cc2ccccc2)CC1 (configuration not stated),20,0.9,13,0.8,0.58
C=CCSc1n[nH]c(-c2ccccc2)n1,36,0.9,10,0.6,0.49
Cc1ccnc(NS(=O)(=O)c2ccccc2)n1,2,1,3,1,0.36
COC(=O)[C@@H]1[C@@H](C)N(Cc2ccccc2)C(=O)N[C@H]1c1ccccc1,.,.,.,.,-0.0092

# Screening results: PubChem BioAssay, several laboratories
